# Rab7 wt GTP bind = dog Rab7 wildtype GTP binding, inhibitors and activators; GST-Rab7 beads, fluorescent GTP binding, flow cytometry; actives lie on both sides; untreated = 100%, excess cold GTP = 0%; GTP binding activity (percent of control), % at 10 µM; AID 758; actives 0.055% (n = 190,000);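 active means fluorescent GTP binding to Rab7 beads changed by at least 20 points from the 100% baseline, either direction, mostly lower; inconclusive means compound itself probably fluorescent, or too few beads counted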;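 further: median green fluorescence of bound Bodipy-FL-GTP per Rab7 bead population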
# Rab2A wt mod = changes GTP binding to wildtype dog Rab2A, up or down. P61105. GST-Rab2 wt beads, Bodipy-GTP binding, flow cytometry. GTP binding activity, % at 10 µM. actives 0.19% (n = 190,000);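 active means GTP binding activity at least 20 points away from 100%, either lowered or raised; inconclusive means signal likely due to the compound's own green fluorescence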;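 further: 0% = beads with excess unlabeled GTP and 100% = no-compound control corrected for plate trend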
# Rac1 mut GTP = modulators of GTP binding to human Rac1 activated mutant. GST-Rac1 activated beads, fluorescent GTP binding, flow cytometry; actives lie on both sides; 100% means binding = to untreated wells. percent activity (GTP binding), % at 10 µM. actives 0.11% (n = 190,000). AID 764;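 active means GTP binding at least 20 percentage points away from the 100% baseline, in either direction, so actives lie on both sides; inconclusive means Compound likely fluorescent itself, or too few beads counted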
# HRas wt GTP = human HRas wildtype GTP binding, change in either direction; P01112; GST-Ras wt beads, Bodipy-FL-GTP binding, flow cytometry; actives lie on both sides; GTP binding activity, % at 10 µM; actives 0.14% (n = 190,000); AID 759;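 active means GTP binding activity at least 20% away from the 100% baseline, either lowered as inhibitor or raised as activator; inconclusive means flagged as likely green fluorescent, judged across all proteins in the well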;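 further: 0% = unlabeled GTP competition control and 100% = no-compound control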
# Target sequence (P01112 whole entry, looked up): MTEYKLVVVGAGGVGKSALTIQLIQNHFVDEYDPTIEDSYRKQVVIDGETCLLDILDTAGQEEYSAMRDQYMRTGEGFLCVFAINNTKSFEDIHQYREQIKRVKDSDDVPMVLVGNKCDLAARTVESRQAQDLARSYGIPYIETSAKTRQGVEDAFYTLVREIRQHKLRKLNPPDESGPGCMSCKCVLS
# Rac1 wt GTP bind = modulators of human Rac1 wildtype GTP binding. GTP binding activity (% of control), % at 10 µM. P63000. actives 0.27% (n = 190,000). AID 757. GST-Rac1 beads, fluorescent GTP binding, flow cytometry; actives lie on both sides; 0 = cold GTP competed, 100 = untreated;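 active means GTP binding activity at least 20 points away from the 100% control level, either lower or higher; inconclusive means compound flagged as likely green fluorescent, judged across all proteins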
# Cdc42 wt GTP = changes GTP binding to wildtype human Cdc42. actives 0.2% (n = 190,000). percent activity (GTP binding), % at 10 µM. P60953. GST-Cdc42 beads, Bodipy-GTP binding, flow cytometry; actives lie on both sides;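 active means percent activity GTP binding at least 20 points away from the 100% baseline, either down as inhibitor or up as activator; inconclusive means compound flagged as likely green fluorescent from well-wide comparison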;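 further: median bead fluorescence of bound Bodipy-FL-GTP at 100 nM; 0% = excess unlabeled GTP control and 100% = no compound control; below 100% means less GTP binding so inhibitor and above means activator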
# Target sequence (P60953 whole entry, looked up): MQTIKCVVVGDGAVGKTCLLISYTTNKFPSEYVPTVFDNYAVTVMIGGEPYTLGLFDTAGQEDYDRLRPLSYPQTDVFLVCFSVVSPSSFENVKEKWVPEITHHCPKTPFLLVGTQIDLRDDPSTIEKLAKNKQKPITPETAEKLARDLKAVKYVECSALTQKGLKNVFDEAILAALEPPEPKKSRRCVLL
# Starred values were filed as active, the others as inactive; ? = inconclusive; [ ] = remark or other dose. An excerpt weighted towards active compounds, which were near 0.37% of everything screened.
SMILES,Rab7 wt GTP bind,Rab2A wt mod,Rac1 mut GTP,HRas wt GTP,Rac1 wt GTP bind,Cdc42 wt GTP
COC(=O)c1ccc(COc2ccc(/C=C(\C#N)c3nc4ccccc4[nH]3)cc2OC)o1,99.0,101.0,98.0,99.0,102.0,101.0
COc1cc(/C=C2/SC(N)=NC2=O)ccc1Oc1ccc([N+](=O)[O-])cc1[N+](=O)[O-],96.0,91.0,91.0,94.0,94.0,91.0
S=c1[nH]nc(-c2ccco2)n1-c1ccc(Cl)cc1,82.0,82.0,78.0*,81.0,82.0,82.0
CCOC(=O)c1c(C)[nH]c(C(=O)CC(=O)OC)c1C,91.0,91.0,90.0,91.0,90.0,88.0
Cc1sc2nc3c4ccccc4c(NCc4ccco4)nn3c(=O)c2c1C,87.0,74.0*,85.0,76.0*,83.0,75.0*
COc1ccccc1Nc1nc(-c2c(C)nc3ncccn23)cs1,82.0,62.0*,79.0*,62.0*,63.0*,66.0*
O=S(=O)(Nc1ncn[nH]1)c1ccc2ccccc2c1,112.0,110.0,113.0,113.0,126.0*[activator],121.0*[activator]
Cc1ccc(-n2c(=O)cc(N3CCc4ccccc4C3)[nH]c2=O)cc1,104.0,107.0,106.0,107.0,126.0*[activator],110.0
Cc1ccc(NC(=S)N2CCC(c3ccccc3)C2)c(Cl)c1 (configuration not stated),101.0,97.0,98.0,98.0,101.0,96.0
CCOc1cccc(Nc2cc3n(c(=O)n2)CCc2cc(OC)c(OC)cc2-3)c1,92.0,84.0,87.0,85.0,78.0*,83.0
COc1ccc(-c2nc(C(F)(F)F)c(OC)o2)cc1OC,105.0,100.0,102.0,103.0,107.0,104.0
CCOC(=O)c1sc(NC(=O)C(C)Sc2nc(N)cc(=O)[nH]2)nc1C (configuration not stated),106.0,99.0,95.0,99.0,97.0,98.0
Cc1cc(C)n(C(=O)CNC(=O)C2COc3ccccc3O2)n1 (configuration not stated),96.0,100.0,97.0,99.0,104.0,102.0
O=C(CSc1nncs1)NCCCc1ccccc1,92.0,93.0,99.0,94.0,96.0,97.0
CCn1cc(C(=O)OCC(=O)c2cc(C)n(-c3ccc(OC(F)F)cc3)c2C)c(=O)c2ccc(C)nc21,92.0,76.0*,78.0*,85.0,74.0*,79.0*
Cc1cc(C)n(C(=O)CNC(=O)c2ccc3c(c2)OCCO3)n1,20.0*,32.0*,33.0*,38.0*,29.0*,34.0*
CCC(=O)Nc1nc(-c2ccc3c(c2)OCCO3)cs1,102.0,101.0,100.0,100.0,103.0,103.0
CCOC(=O)C1=C(O)C(=O)N(CCCn2ccnc2)C1c1ccc(OC)cc1 (configuration not stated),98.0,97.0,91.0,96.0,98.0,98.0
C(#Cc1ccccc1)C[N+]1(CC#Cc2ccccc2)CCCC1,104.0,102.0,98.0,103.0,103.0,103.0
O=C(CCC1CCCN(C(=O)c2ccoc2)C1)NCc1ccccc1F (configuration not stated),95.0,96.0,93.0,95.0,96.0,96.0
Cc1ccc(NC(=O)C(C)NS(=O)(=O)c2ccc(F)cc2)cc1C (configuration not stated),111.0,105.0,101.0,103.0,113.0,104.0
CCOc1ccc2c(c1)c(N=NC(=N)N)c(O)n2C,93.0,86.0,90.0,84.0,78.0*,90.0
CC(=O)Nc1c(O)nc(SCC(=O)Nc2nnc(SCc3ccccc3)s2)[nH]c1=O,99.0,98.0,92.0,96.0,98.0,98.0
OC(CN1CCN(Cc2ccc3c(c2)OCO3)CC1)c1c[nH]c2ccccc12 (configuration not stated),94.0,107.0,105.0,107.0,122.0*[activator],116.0
COc1ccc(CCNC(=O)Cn2c(=O)n(-c3ccc(C)c(F)c3)c(=O)c3sccc32)cc1OC,108.0,102.0,96.0,102.0,104.0,102.0
SMILES,Rab7 wt GTP bind,Rab2A wt mod,Rac1 mut GTP,HRas wt GTP,Rac1 wt GTP bind,Cdc42 wt GTP
Cc1ccc(C)c(N2CCN(C(=O)c3ccc(CS(=O)(=O)c4ccccc4C)o3)CC2)c1,93.0,87.0,83.0,89.0,87.0,89.0
COCCNC(=O)c1cnn2c(C(F)F)cc(-c3ccccc3)nc12,98.0,87.0,88.0,90.0,79.0*,83.0
NC1=NC(=O)/C(=C\c2ccc(O)c([N+](=O)[O-])c2)S1,85.0,63.0*,80.0,66.0*,78.0*,61.0*
Cc1ccc(C)n1N1C(=O)/C(=C\c2ccc(Cl)cc2)SC1=S,96.0,92.0,91.0,95.0,92.0,92.0
COc1ccc(C(=O)Nc2cc(Cl)ccc2C(=O)O)cc1,85.0,83.0,77.0*,83.0,81.0,78.0*
O=C(CCc1nnc(-c2ccc3c(c2)OCO3)o1)N1CCC(c2ccc(F)cc2)C1 (configuration not stated),96.0,82.0,79.0*,87.0,88.0,81.0
COC(=O)c1c(NC(=O)CSc2nc3nc(C)cc(C)n3n2)sc(C)c1C,100.0,100.0,97.0,100.0,105.0,100.0
COc1cccc(-n2nnnc2S(C)(=O)=O)c1,92.0,85.0,70.0*,90.0,85.0,72.0*
COc1ccc(Nc2nc(-c3c(C)nc4ncccn34)cs2)cc1,84.0,76.0*,83.0,77.0*,65.0*,76.0*
CCN(CC(=O)Nc1c(F)cccc1F)C(=O)COc1ccc2c(C)cc(=O)oc2c1,103.0,101.0,93.0,98.0,96.0,95.0
O=C(OCc1ccccc1)c1cccnc1Cl,106.0,99.0,93.0,98.0,96.0,94.0
CC(=O)OC(C(=O)NC1CCCCC1)c1ccc(Cl)c(Cl)c1 (configuration not stated),22.0*,33.0*,31.0*,35.0*,29.0*,35.0*
COc1cccc(Oc2nnnn2-c2ccccc2)c1,98.0,99.0,99.0,99.0,104.0,99.0
CCOc1ccc2c(c1)c(N=Nc1cccc(C(=O)O)c1)c(O)n2C,98.0,95.0,95.0,96.0,93.0,99.0
N=C1/C(=C\c2ccc(SCc3ccco3)o2)C(=O)N=C2SC=NN12,88.0,77.0*,81.0,74.0*,76.0*,72.0*
O=C(COc1ccccc1/C=C\c1[nH]c(=O)[nH]c(=O)c1[N+](=O)[O-])Nc1ccccc1,95.0,77.0*,77.0*,79.0*,79.0*,73.0*
COCCNc1nc(=S)[nH]c2cc(OC)c(OC)cc12,79.0*,69.0*,83.0,71.0*,71.0*,68.0*
